USP2a inh: qHTS Assay for Inhibitors of Ubiquitin-specific Protease USP2a Using CHOP2 as the Reporter | USP2 core, Ub-CHOP2 coupled fluorogenic reporter, 485/531 | Potency, µM (titrated, usually from 38.3 µM), inactives show at the highest dose activity change, negative = inhibition, actives largely listed as inhibitors | 330,000 tested, 0.01% active | AID 463254, 2010;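 note: potency is the fitted concentration of half-maximal effect; plate controls were DMSO wells for no effect and full inhibition by NEM control for full effect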
Target sequence (O75604 whole entry, looked up): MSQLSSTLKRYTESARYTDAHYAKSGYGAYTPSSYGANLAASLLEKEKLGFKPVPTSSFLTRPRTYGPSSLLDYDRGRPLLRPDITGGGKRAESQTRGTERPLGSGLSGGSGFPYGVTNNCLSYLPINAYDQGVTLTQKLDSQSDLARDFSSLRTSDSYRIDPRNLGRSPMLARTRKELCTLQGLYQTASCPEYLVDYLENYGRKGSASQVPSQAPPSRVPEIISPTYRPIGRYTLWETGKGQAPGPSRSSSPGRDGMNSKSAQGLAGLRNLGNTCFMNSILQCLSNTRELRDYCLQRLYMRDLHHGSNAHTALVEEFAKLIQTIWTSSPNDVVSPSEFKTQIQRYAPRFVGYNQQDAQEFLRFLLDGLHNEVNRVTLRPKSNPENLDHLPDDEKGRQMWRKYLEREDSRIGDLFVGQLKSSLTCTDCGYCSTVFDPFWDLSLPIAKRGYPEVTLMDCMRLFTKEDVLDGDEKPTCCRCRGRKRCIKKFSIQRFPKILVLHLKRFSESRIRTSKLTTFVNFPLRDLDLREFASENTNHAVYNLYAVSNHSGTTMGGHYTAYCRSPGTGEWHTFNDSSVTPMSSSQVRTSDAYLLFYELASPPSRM
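USP2 core (10nM final) preincubated 30min RT with compound in 20mM Tris-HCl pH 8.0, 2mM CaCl2, 2mM beta-mercaptoethanol, 0.05% CHAPS; 25nM Ub-CHOP2 plus 25nM reporter substrate added, fluorescence (Ex485/Em531) read after 60min.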
USP1 inh: Inhibitors of USP1/UAF1: Primary Screen; Potency, µM (doses to about 57.1 µM), for the others: at the highest dose activity change, negative = inhibition, most hits filed as inhibitors; recombinant USP1/UAF1, Ub-Rhodamine cleavage fluorescence; 390,000 tested, 0.23% active; AID 743255, 2014; note: potency is the fitted concentration of half-maximal effect; % is set by controls: 0 for no effect and ±100 for the full control effect; nearly all actives have a fitted effect of over 60% in size
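1 nM enzyme complex + cpd, 15 min RT; start with Ub-Rho 150nM final; kinetic fluorescence ex 480/em 540, 6 reads q60 s. Buffer 50mM HEPES pH 7.8, 0.5mM EDTA, 0.1 mg/ml BSA, 1mM TCEP, 0.01% Tween-20.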
S2 tox: Viability Counterscreen for Primary qHTS for Inhibitors of ATXN expression; AID 651635, 2014; S2 cells (HEK-293 line with an ATXN2-luciferase reporter) viability, CellTiter-Fluor protease fluorescence, 24 h; Potency, µM (series often up to 56.7 µM), actives largely listed as cytotoxic; 400,000 tested, 0.49% active; note: potency is the fitted concentration of half-maximal effect; nearly all actives have a fitted effect of over 40% in size
ATXN2 expr inh: Primary qHTS for Inhibitors of ATXN expression | HEK-293 ATXN2-luciferase reporter, luminescence, 24 h | Potency, µM (titrated, usually from 57 µM), for inactives: at the highest dose activity change, negative = inhibition, actives largely listed as inhibitors | 360,000 tested, 0.72% active; note: potency is the fitted concentration of half-maximal effect; % is set by controls: 0 for no effect and ±100 for the full control effect; nearly all actives have a fitted effect of over 55% in size
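ATXN2-luciferase reporter cells (luciferase flanked by upstream and downstream ATXN2 gene portions) were treated 24 h at 37 °C with compounds at up to 57 uM. SteadyGlo luminescence gave expression; GF-AFC fluorescence gave viability.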
IL-1B inflam inh: qHTS for Inhibitors of Inflammasome Signaling: IL-1-beta AlphaLISA Primary Screen. THP-1 LPS/ATP IL-1B secretion, AlphaLISA, 16 h; hits give low values. activity change, % at 57.5 µM. 360,000 tested, 4.7% active. AID 743279, 2014; in the data active = activity change below about -50%; inconclusive = mostly about -30% to -49%; note: % is set by controls: 0 for no effect and ±100 for the full control effect
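THP-1 cells pretreated 1 hr with compounds (up to 57.5 uM final), then stimulated with LPS (250 ng/mL final) plus ATP (1.25 mM final); secreted IL-1B measured by AlphaLISA after 16 hr, decreased signal indicating inhibition.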
Active calls of the source: *; i = inactive; u = inconclusive; x = no result shown; [ ] = another dose, or the depositor's remark. Compounds with a hit are over-represented: about 4.8% of the library has one in this group of screens. Unless noted, calls come from the whole dose curve; as a rule, active = well fitted curve in the direction sought with a large enough effect; inconclusive = small, poorly fitted or top-dose-only effect, or another doubt; inactive = no such curve, though single readings can be large; an effect the other way counts as inactive or inconclusive.

SMILES | USP2a inh | USP1 inh | S2 tox | ATXN2 expr inh | IL-1B inflam inh
Cc1noc(C)c1/C=N/Nc1ccccn1 | 0% | -3% | i | -27% | -70*
CCC(C)NC(=O)c1sc2nc(C)c(C(=O)Nc3ccc(Cl)cc3)c(-c3ccc(Br)cc3)c2c1N (centres undefined) | x | -25% | i | 2% | x
Cc1ccc(-c2nn3c(-c4ccccc4)nnc3o2)cc1 | x | 0% | i | x | -8
COc1ccc(CN(C(=O)/C=C/C(=O)c2ccc(OC)cc2O)C(C(=O)NC2CCCCC2)c2ccncc2)cc1 (centres undefined) | -11% | -17% | u | -4% | u
COC(=O)C1CCCCN1Cc1nc(N2CCCN(C(C)=O)CC2)c2ccccc2n1 (centres undefined) | x | x | i | x | x
CCO[C@H]1OC(C(=O)NCc2ccccc2)=C[C@@H](c2ccc(Br)cc2)[C@@H]1CCCO | 0% | -32% | u | -11% | -10
O=S(c1ccc2ccccc2c1)c1cnns1 (centres undefined) | 2% | -14% | i | -6% | -111*
CCOc1cc(OCC)cc(C(=O)N2CCC[C@H]2C(=O)N2CCC[C@H]2C(=O)N[C@@H](C)c2ccccc2)c1 | x | x | i | 4% | -2
COc1ccc(/C=C2/SC(=O)N(CCNC(=O)C3CCCN3C(=O)c3cccs3)C2=O)cc1 (centres undefined) | 3% | -8% | i | x | -149*
COc1ccc(OC)c(/C=C2/Sc3ccccc3C2=O)c1 | 10% | 28µM* | x | 4%[11.3 µM] | 9
Cc1ccc2cccc(NC(=O)c3ccc(C#N)cc3F)c2n1 | x | 0% | i | -4% | x
CC(=O)Oc1ccc(C(=O)Nc2ccccc2NC(=O)c2ccc(OC(C)=O)cc2)cc1 | 6% | -15% | u | x | 1
COc1cccc(-c2ccc(NC(=O)C3CCCN(Cc4cccc(C)n4)C3)cc2)c1 (centres undefined) | x | -25% | u | x | -11
CC(C)c1ccc(CN2CCC3(CCC(CNC(=O)c4ccn(C)n4)O3)CC2)cc1 (centres undefined) | x | x | i | x | x
COC(=O)[C@@H]1C[C@@H](NC(=O)c2ccc(C(F)(F)F)cc2)CN1Cc1cccc(O)c1 | x | x | i | x | x
c1ccc(CN2CCN(CCOCCOc3cccc4ccccc34)CC2)cc1 | u | -20% | i | -2% | -81*
CC(C)Nc1nc(NCCOc2ccccc2)c2sccc2n1 | x | x | i | u | -72*
Cc1ccccc1Nc1c(-c2cccc(N(C)C)c2)nc2ccc(Br)cn12 | x | -10% | i | 8% | x
CCc1ccc(C(C(=O)NC2CCCC2)N(C(=O)/C=C/C(=O)Nc2cc(C)on2)c2ccccc2C)cc1 (centres undefined) | 2% | u | u | x | -63*
CCOC(=O)c1c(CN2CCNCC2)nc2ccc(Cl)cc2c1-c1ccccc1 | x | -21% | u | u | -64*
COc1cc(-c2nc3cnccn3c2Nc2ccc(C(C)C)cc2)ccc1O | 3% | -8% | u | u | -81*
CCOC(=O)c1ccc(NC(=O)c2ccc3c(c2)C(=O)N(Cc2cccnc2)C3=O)cc1 | 1% | -20% | i | -5% | 3
C/C(=N\Nc1nc2ccccc2[nH]1)c1ccc2c(c1)OCCO2 | -10% | -18% | i | 14% | -54*
CCCCN(C)CCN1C(=O)C2C(C(=O)Nc3ccc(Cl)cc3)C3C=CC2(O3)C1C(=O)NC1CCCCC1 (centres undefined) | 3% | -34% | u | -14% | -60*
C=CCn1c(C)cc(-c2csc(NC)n2)c1C | 13% | -14% | u | -17% | -96*
COc1cc(CNC2CCCCCCC2)cc(Cl)c1OC | -1% | -15% | i | -28% | -80*
